This is an account of results in PubChem BioAssay (EPA / NIEHS).

Records with an inconclusive call do not appear. Calls of active or inactive are those of the source. The calls were made as follows: active = hit-call score of the fitted dose curve at least 0.9, where 1 is the maximum; inconclusive = response in the unintended direction; inactive = score below 0.9.

This experiment in a line: ACEA_AR_agonist_AUC_viability: ACEA Biosciences xCELLigence Real-Time Cell Analysis on Androgen Receptor Agonism for Viability (AID 2283775).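 As to AC50: viability read 80 hours after compound addition.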 An outline of the steps:
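22Rv1 cells; impedance growth kinetics; 8-pt 1:4 dilutions from 100 uM top final, ≤0.5% DMSO; n = 2; 80 h read; AUC viability, loss-of-signal vs DMSO.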
Take `CC(C)=CCC[C@](C)(O)[C@@H]1CC=C(C)CC1`: the molecule was classed as inactive.

As for `O=C(O)CCCCCCCC(=O)O`, the molecule was classed as inactive.

As for `O=C[C@@H](O)[C@H](O)[C@H](O)CO`, the outcome was inactive.

For `CC(C)=CCCC(C)CC=O` (stereo not drawn), the outcome was inactive.

`NCCCN1CCOCC1`: the molecule was classed as inactive.

For the molecule `CCN(CC)c1ccc2c(-c3ccccc3C(=O)O)c3ccc(=[N+](CC)CC)cc-3oc2c1`, the AC50 was 9.44 µM (active).

Regarding `C=O`, the result was inactive.

As for `CC(C)C[C@H]1C(=O)N2CCC[C@H]2[C@]2(O)O[C@](NC(=O)[C@@H]3C=C4c5cccc6[nH]c(Br)c(c56)C[C@H]4N(C)C3)(C(C)C)C(=O)N12`, the call was inactive.

Regarding `CCCOCC(C)O` (stereo not drawn), the result was inactive.

`CCCCCCCCC`: the molecule was called inactive.

In the case of `CC1=CC(=O)NS(=O)(=O)O1`, the outcome was inactive.

As to `CC1(C)[C@@H]2CC[C@@]1(C)[C@H](O)C2`, the molecule was called inactive.

As to `COc1c(Cl)c(Cl)c(Cl)c(Cl)c1Cl`, the call was inactive.

As for `O=C1C(c2[nH]c3ccc(S(=O)(=O)O)cc3c2O)=Nc2ccc(S(=O)(=O)O)cc21`, the result was inactive.

Take `NC(=O)Nc1ccc(Cl)cc1`: the molecule was called inactive.

Turning to `c1ccc(CCCc2ccccn2)cc1`, the outcome was inactive.

For the molecule `CCCCC[Si](OCC)(OCC)OCC`, the molecule was called inactive.

Take `OC1OC[C@@H](O)[C@H](O)[C@H]1O` (stereo partly drawn): the molecule was classed as inactive.

With `O=C(O)c1ccc([N+](=O)[O-])cc1`, the outcome was inactive.

Regarding `CSc1nc(NC2CC2)nc(NC(C)(C)C)n1`, the result was inactive.

As to `CCCCCCCCCCCCCCCCCC(=O)OCC(CC)CCCC` (stereo not drawn), the call was inactive.

For the molecule `BrC1CCC(Br)C(Br)CCC(Br)C(Br)CCC1Br` (stereo not drawn), the molecule was classed as inactive.

Consider `Cc1ccc(S)cc1`, for which the outcome was inactive.

For `C=CC(C)(O)CCC=C(C)CCC=C(C)C` (stereo not drawn), the molecule was called inactive.

Take `OCCOCCOCCOCCO`: the result was inactive.

Regarding `O=C(O)Cc1cccc2ccccc12`, the result was inactive.

For `CCCCCCCCCCCCN`, the result was inactive.

For `CC(C)CCCCCCCOC(=O)c1ccc(C(=O)OCCCCCCCC(C)C)c(C(=O)OCCCCCCCC(C)C)c1`, the molecule was called inactive.
